Among the data in PubChem BioAssay AID2284348 (EPA ToxCast) are AC50 and outcome values, retold here.

As a reminder, the AC50 is the midpoint of the concentration-response curve, whichever way the signal moves.

Inconclusive results are not listed. Activity calls are given as the source filed them. Rule for the calls: active = hit-call score of the fitted dose curve at least 0.9, where 1 is the maximum; inconclusive = response in the unintended direction; inactive = score below 0.9.

This assay relates to Japanese medaka Peroxisome Proliferator-activated Receptor alpha (PPARa), gene 100304458. As to the kind of experiment: ATG_jmPPARa_EcoTox2: Attagene TRANS-FACTORIAL EcoTox-2 HepG2 Assay for Japanese medaka Peroxisome Proliferator-activated Receptor alpha (PPARa). How it is done:
ATG_EcoTox2 is a cell-based, multiplexed assay created by modifying the existing Attagene TRANS-FACTORIAL system to include a panel of nuclear receptors from some or all the following species: human (Homo sapiens), african clawed frog (Xenopus laevis), rainbow trout (Oncorhynchus mykiss), japanese medaka (Oryzias latipes), and zebrafish (Danio rerio). The ECOTOX2-FACTORIAL format uses HepG2, a human liver cell line, with measurements taken at 24 hours after chemical dosing in a 24-well plate. ATG_jmPPARa_EcoTox2 is one of 29 assay components calculated in the ATG_EcoTox2 assay. It is designed to make measurements of mRNA induction, a form of inducible reporter, as detected with fluorescence intensity signals by Reverse transcription polymerase chain reaction (RT-PCR) and Capillary electrophoresis technology.The assay endpoint ATG_jmPPARa_EcoTox2 was analyzed in the positive analysis fitting direction relative to DMSO as the negative control and baseline of activity. Using a type of inducible reporter, measures of mRNA for gain-of-signal activity can be used to understand the reporter gene at the transcription factor-level as they relate to the gene PPARa. Furthermore, this assay endpoint can be referred to as a […], because this assay has produced multiple assay endpoints where this one serves a reporter gene function. To generalize the intended target to other relatable targets, this assay endpoint is annotated to the nuclear receptor intended target family, where the subfamily is non-steroidal.
Human liver HepG2 cells are transiently transfected with multiple reporter transcription units (MRTUs) in 6-well plates using FuGene 6 reagent (Roche; 3 ml FuGene/1 mg DNA). The MRTU constructs are regulated by a cis-regulating element (promoter). Each RTU expresses a GAL4-UAS that regulates the transcription of a nearby target reporter gene sequence. A major difference between the CIS and TRANS system is that in CIS activities of endogenous TFs are measured, whereas the TRANS assay evaluates changes in activities of exogenous, chimeric NR-Gal4 proteins. […] At the end of 24 hour incubation, total RNA was isolated using TriZol reagent (Invitrogen). The isolated RNA is then reverse-transcribed using oligo(dT) primer and Mo-MLV reverse transcriptase (Invitrogen) with DNAse I (Ambion) treatment for 30 min. The one-tenth of the produced cDNA was amplified by PCR using Taq DNA polymerase (Invitrogen) and two reporter sequence-specific primers. […] The fragments were purified using Qiaquick PCR columns (Qiagen), analyzed on an ABI 3130xL genetic analyzer (Applied Biosystems) with peak positions identified by using a set of X-rhodamine (ROX)-labeled MapMarker1000 molecular weight standards (BioVentures). […]
`[Cl][Sn]([c]1ccccc1)([c]1ccccc1)[c]1ccccc1`: the AC50 was 0.473 µM (active).

Turning to `O=S(=O)(O)C(F)(F)C(F)(F)C(F)(F)C(F)(F)C(F)(F)C(F)(F)F`, the result was inactive.

For the compound `O=C(O)C(F)(F)C(F)(F)C(F)(F)C(F)(F)C(F)(F)C(F)(F)C(F)(F)F`, the AC50 was 75 µM (active).

With `CCCCOCN(C(=O)CCl)c1c(CC)cccc1CC`, the AC50 is 50 µM (active).
